Measured values as given in PubChem BioAssay AID1159580 (chemical genetic matrix, 2015).
Where “and” joins values, the source holds several entries; their conditions need not be identical. Identical values can stand only once. Out of some 5,500 compounds screened, about 2,000 (36%) were called active. Another 18% or so got no clear call; they are omitted. Rule as the data show it: active = normalized growth mostly below about 0.91 (no sharp cut-off); inconclusive = no clear call, values can overlap the other calls; inactive = mostly above about 0.92. Some of the results follow.

Assay: chemical genetic growth profiling, strain panel (AID 1159580);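 also: tested at 20 µM; growth read once vehicle control cultures reached saturation at 30 °C; 1 = growth at the plate median or of vehicle wells; lower values mean less growth of the strain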
Details: growth OD

Measured: normalized growth

CN(C)C(=O)C(CCN1CCC(O)(c2ccc(Cl)cc2)CC1)(c1ccccc1)c1ccccc1
inactive: S. cerevisiae deletion strains, locus YJR075W, strain HOC1, hits give low values 1.01 and 0.984 | S. cerevisiae deletion strains, locus YKL009W, strain mrt4, hits give low values 1.01 | S. cerevisiae deletion strains, locus YKL068W, hits give low values 1 | S. cerevisiae deletion strains, locus YKL085W, strain MDH1 (second series), hits give low values 1.01 | S. cerevisiae deletion strains, locus YKL085W, strain MDH1, hits give low values 1.01 | S. cerevisiae deletion strains, locus YKL160W, strain elf1, hits give low values 0.973 | S. cerevisiae deletion strains, locus YKL190W, strain CNB1, hits give low values 0.997 | S. cerevisiae deletion strains, locus YKR001C, strain vps1, hits give low values 1.01 | S. cerevisiae deletion strains, locus YKR026C, strain gcn3, hits give low values 0.997 | S. cerevisiae deletion strains, locus YKR091W, strain srl3, hits give low values 0.991 | S. cerevisiae deletion strains, locus YLL001W, strain dnm1, hits give low values 0.971 | S. cerevisiae deletion strains, locus YLL026W, hits give low values 0.987 | S. cerevisiae deletion strains, locus YLL041C, strain sdh2, hits give low values 1 | S. cerevisiae deletion strains, locus YLR027C, strain aat2, hits give low values 0.976 | S. cerevisiae deletion strains, locus YLR039C, strain RIC1, hits give low values 1.05 | S. cerevisiae deletion strains, locus YLR058C, strain SHM2, hits give low values 1 | S. cerevisiae deletion strains, locus YLR102C, strain apc9, hits give low values 1.01 | S. cerevisiae deletion strains, locus YLR113W, strain HOG1, hits give low values 0.988 | S. cerevisiae deletion strains, locus YLR221C, strain rsa3, hits give low values 1 | S. cerevisiae deletion strains, locus YLR258W, strain gsy2, hits give low values 0.995 | S. cerevisiae deletion strains, locus YLR262C, strain YPT6 (second series), hits give low values 1.03 | S. cerevisiae deletion strains, locus YLR262C, strain YPT6, hits give low values 0.991 | S. cerevisiae deletion strains, locus YLR268W, strain sec22, hits give low values 1.04 | S. cerevisiae deletion strains, locus YLR320W, strain mms22, hits give low values 0.932 | S. cerevisiae deletion strains, locus YLR330W, strain CHS5, hits give low values 0.993 | S. cerevisiae deletion strains, locus YLR342W, strain FKS1 (second series), hits give low values 0.946 | S. cerevisiae deletion strains, locus YLR342W, strain FKS1, hits give low values 0.955 | S. cerevisiae deletion strains, locus YLR357W, strain rsc2, hits give low values 0.994 | S. cerevisiae deletion strains, locus YLR370C, strain arc18, hits give low values 1 | S. cerevisiae deletion strains, locus YLR371W, strain rom2, hits give low values 1.01 | S. cerevisiae deletion strains, locus YLR384C, strain iki3, hits give low values 0.996 | S. cerevisiae deletion strains, locus YLR418C, strain cdc73, hits give low values 0.979 | S. cerevisiae deletion strains, locus YML016C, strain PPZ1, hits give low values 0.998 | S. cerevisiae deletion strains, locus YML032C, strain rad52, hits give low values 1.01 | S. cerevisiae deletion strains, locus YML120C, strain ndi1, hits give low values 0.993 | S. cerevisiae deletion strains, locus YML124C, strain tub3, hits give low values 1.01 | S. cerevisiae deletion strains, locus YMR058W, strain fet3, hits give low values 0.996 | S. cerevisiae deletion strains, locus YMR078C, strain ctf18, hits give low values 1.01 | S. cerevisiae deletion strains, locus YMR125W, strain sto1, hits give low values 1.02 | S. cerevisiae deletion strains, locus YMR129W, hits give low values 1 | S. cerevisiae deletion strains, locus YMR205C, strain PFK2, hits give low values 0.969 | S. cerevisiae deletion strains, locus YMR223W, strain ubp8, hits give low values 0.992 | S. cerevisiae deletion strains, locus YMR231W, strain pep5, hits give low values 0.985 | S. cerevisiae deletion strains, locus YMR263W, strain SAP30, hits give low values 1.01 and 0.992 | S. cerevisiae deletion strains, locus YMR307W, strain GAS1, hits give low values 0.941 and 0.992 | S. cerevisiae deletion strains, locus YNL067W, strain RPL9B, hits give low values 1.01 | S. cerevisiae deletion strains, locus YNL071W, strain lat1, hits give low values 0.975 | S. cerevisiae deletion strains, locus YNL128W, strain TEP1, hits give low values 1.01 | S. cerevisiae deletion strains, locus YNL153C, strain GIM3, hits give low values 1.01 | S. cerevisiae deletion strains, locus YNL175C, strain NOP13, hits give low values 1 | S. cerevisiae deletion strains, locus YNL183C, strain NPR1, hits give low values 0.939 | S. cerevisiae deletion strains, locus YNL197C, strain WHI3, hits give low values 0.987 | S. cerevisiae deletion strains, locus YNL209W, strain ssb2, hits give low values 1.01 | S. cerevisiae deletion strains, locus YNL224C, strain SQS1, hits give low values 1.04 | S. cerevisiae deletion strains, locus YNL233W, strain BNI4, hits give low values 1 | S. cerevisiae deletion strains, locus YNL248C, strain rpa49, hits give low values 0.988 | S. cerevisiae deletion strains, locus YNL250W, strain rad50, hits give low values 1.02 | S. cerevisiae deletion strains, locus YNL271C, strain bni1, hits give low values 1.02 | S. cerevisiae deletion strains, locus YNL298W, strain CLA4, hits give low values 1 | S. cerevisiae deletion strains, locus YNL307C, strain MCK1, hits give low values 0.994 | S. cerevisiae deletion strains, locus YNL322C, strain KRE1 (second series), hits give low values 0.993 | S. cerevisiae deletion strains, locus YNL322C, strain KRE1, hits give low values 1.01 | S. cerevisiae deletion strains, locus YNR049C, strain mso1, hits give low values 1 | S. cerevisiae deletion strains, locus YNR052C, strain pop2, hits give low values 1 | S. cerevisiae deletion strains, locus YOL006C, strain TOP1, hits give low values 1.01 | S. cerevisiae deletion strains, locus YOL012C, strain htz1 1.2 | S. cerevisiae deletion strains, locus YOL147C, strain pex11, hits give low values 1.01 | S. cerevisiae deletion strains, locus YOR001W, strain rrp6, hits give low values 0.982 | S. cerevisiae deletion strains, locus YOR061W, strain CKA2, hits give low values 0.995 | S. cerevisiae deletion strains, locus YOR069W, strain VPS5, hits give low values 1 | S. cerevisiae deletion strains, locus YOR070C, strain gyp1, hits give low values 0.996 | S. cerevisiae deletion strains, locus YOR080W, strain dia2, hits give low values 0.981 | S. cerevisiae deletion strains, locus YOR083W, strain WHI5 (second series), hits give low values 1.07 | S. cerevisiae deletion strains, locus YOR083W, strain WHI5, hits give low values 0.954 | S. cerevisiae deletion strains, locus YOR106W, strain vam3, hits give low values 1 | S. cerevisiae deletion strains, locus YOR136W, strain idh2, hits give low values 1 | S. cerevisiae deletion strains, locus YOR144C, strain elg1, hits give low values 1.01 | S. cerevisiae deletion strains, locus YOR184W, strain ser1, hits give low values 1.02 | S. cerevisiae deletion strains, locus YOR231W, strain MKK1, hits give low values 0.997 | S. cerevisiae deletion strains, locus YOR265W, strain rbl2, hits give low values 1 | S. cerevisiae deletion strains, locus YOR270C, strain vph1, hits give low values 0.996 | S. cerevisiae deletion strains, locus YOR290C, strain snf2, hits give low values 0.973 | S. cerevisiae deletion strains, locus YOR316C, strain cot1, hits give low values 1.01 | S. cerevisiae deletion strains, locus YPL051W, strain arl3, hits give low values 0.99 | S. cerevisiae deletion strains, locus YPL055C, strain LGE1, hits give low values 0.999 | S. cerevisiae deletion strains, locus YPL078C, strain atp4, hits give low values 0.971 | S. cerevisiae deletion strains, locus YPL106C, strain sse1, hits give low values 0.952 | S. cerevisiae deletion strains, locus YPL240C, strain hsp82, hits give low values 0.992 | S. cerevisiae deletion strains, locus YPL241C, strain CIN2, hits give low values 0.992 and 1 | S. cerevisiae deletion strains, locus YPL256C, strain CLN2, hits give low values 0.973 | S. cerevisiae deletion strains, locus YPR119W, strain clb2, hits give low values 1.01 | S. cerevisiae deletion strains, locus YPR141C, strain kar3, hits give low values 1.02 | S. cerevisiae deletion strains, locus YPR163C, strain tif3, hits give low values 1.03 | S. cerevisiae deletion strains, locus YPR167C, strain met16, hits give low values 1.01 | S. cerevisiae deletion strains, strain wtn01, hits give low values 1.02 | S. cerevisiae strains, strain wild type, hits give low values 0.993
